The full list was thinned out, with hits kept by preference.
DT40 TDP1 CPT = qHTS for Inhibitors of human tyrosyl-DNA phosphodiesterase 1 (TDP1): qHTS in cells in presence of CPT. chicken DT40 Tdp1-/-;hTDP1 cells + 20 nM CPT, ATP luminescence, 48 h. Potency, µM (highest dose often 46.2 µM), for the others: at the top dose activity change, negative = growth inhibition, most hits filed as inhibitors. 420,000 compounds, 12% hits; also: potency is read from the fitted curve at half-maximal effect; nearly all actives have a fitted effect of over 55% in size
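Cell growth measured by CellTiter-Glo luminescence after a minimum 48 h, 37 C compound exposure with 20 nM CPT in Tdp1-knockout DT40 cells stably expressing hTDP1, seeded 400/well; qHTS titration format.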
HT1080 IDH1KD tx = qHTS for induction of synthetic lethality in tumor cells producing 2HG: qHTS for the HT-1080-IDH1KD cell line; 360,000 compounds, 2% hits; AID 686971, 2013; HT-1080 IDH1 knockdown viability, ATP luminescence, 48 h; Potency, µM (series often up to 46.1 µM), for inactives: at the highest dose activity, negative = toxicity, actives largely listed as cytotoxic;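 also: potency is read from the fitted curve at half-maximal effect; 0% = DMSO wells and -100% = cell-free medium wells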
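% activity derives from luminescence (CellTiter-Glo), normalised to DMSO and no-cell wells. HT-1080-IDH1KD cells, 750/well, had 48 h compound exposure at 37 °C.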
12-LOX inh = Primary qHTS assay for inhibitors of human arachidonate 12S-lipoxygenase (ALOX12): Round 2 | purified 12hLO, xylenol orange hydroperoxide absorbance | Potency, µM (series often up to 108 µM), for the others: at the highest dose activity change, negative = inhibition, most hits filed as inhibitors | 580,000 compounds, 1.1% hits | AID 1671190, 2021; also: potency is read from the fitted curve at half-maximal effect
Target sequence (P18054 whole entry, looked up): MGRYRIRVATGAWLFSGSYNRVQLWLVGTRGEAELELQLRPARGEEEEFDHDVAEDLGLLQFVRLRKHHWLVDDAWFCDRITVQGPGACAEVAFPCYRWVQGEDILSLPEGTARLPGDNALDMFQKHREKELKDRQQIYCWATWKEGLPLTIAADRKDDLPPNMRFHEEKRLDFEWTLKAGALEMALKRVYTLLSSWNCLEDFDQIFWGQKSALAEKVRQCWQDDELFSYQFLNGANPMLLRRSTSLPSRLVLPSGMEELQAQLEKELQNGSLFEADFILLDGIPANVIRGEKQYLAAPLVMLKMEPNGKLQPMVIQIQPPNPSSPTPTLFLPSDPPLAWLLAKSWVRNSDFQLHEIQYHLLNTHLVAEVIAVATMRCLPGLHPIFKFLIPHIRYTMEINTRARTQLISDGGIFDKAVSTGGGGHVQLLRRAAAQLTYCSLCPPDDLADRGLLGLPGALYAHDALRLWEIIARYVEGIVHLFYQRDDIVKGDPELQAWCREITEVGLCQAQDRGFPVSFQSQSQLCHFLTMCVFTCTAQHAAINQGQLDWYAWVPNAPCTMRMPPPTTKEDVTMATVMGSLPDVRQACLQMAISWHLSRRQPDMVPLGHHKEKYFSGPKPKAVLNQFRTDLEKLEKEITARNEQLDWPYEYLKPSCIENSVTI
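Purified human 12hLO (150 nM final) in 25 mM Hepes, 0.01% Triton X-100, pH 7.0 was preincubated 15 min at room temperature with compound. Then 40 uM arachidonic acid was added, 30 min. Hydroperoxide was read by Fe-XO absorbance ratio 573/405 nm.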
IL1B secr inh = qHTS for Inhibitors of Inflammasome Signaling: IL-1-beta AlphaLISA Primary Screen. AID 743279, 2014. 360,000 compounds, 4.7% hits. THP-1 LPS/ATP IL-1B secretion, AlphaLISA, 16 h; hits give low values. activity change, % at 57.5 µM; in the data active = activity change below about -50%; inconclusive = mostly about -30% to -49%
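Secreted IL-1B measured by AlphaLISA bead assay after 16 h compound exposure of THP-1 cells; compounds (final up to 57.5 uM) added 1 h before LPS (250 ng/mL) and ATP (1.25 mM) stimulation; lower signal means less secretion.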
HT1080NT lethal = qHTS for induction of synthetic lethality in tumor cells producing 2HG: qHTS for the HT-1080-NT fibrosarcoma cell line. 360,000 compounds, 1.6% hits. Potency, µM (top dose mostly 46.1 µM), for inactives: top-dose activity, negative = less viability, hits mostly cytotoxic. HT-1080-NT fibrosarcoma viability, CellTiter-Glo ATP luminescence, 48 h. AID 686970, 2013;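 also: NT is the 2HG producing partner of a matched IDH1 knockdown line; potency is read from the fitted curve at half-maximal effect; 0% = DMSO-treated cells and -100% = media-only wells without cells; nearly all actives have a fitted effect of over 55% in size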
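Luminescent CellTiter-Glo readout after 48 hours of compound exposure at 37 degrees C defined viability of HT-1080-NT cells. Activity was normalized to DMSO wells and cell-free media wells; concentration-response curves were fitted and assigned curve classes.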
DT40 TDP1 no CPT = qHTS for Inhibitors of human tyrosyl-DNA phosphodiesterase 1 (TDP1): qHTS in cells in absence of CPT; DT40 Tdp1-/- hTDP1 cells, no CPT, ATP luminescence, 48 h; Potency, µM (top dose mostly 46.2 µM), without a hit: at the top dose activity change, negative = growth inhibition, hits mostly inhibitors; AID 686978, 2013; 420,000 compounds, 15% hits; also: potency is read from the fitted curve at half-maximal effect; nearly all actives have a fitted effect of over 55% in size
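Growth kinetics read by CellTiter-Glo luminescence after ≥48 hr at 37 °C. Cells: DT40 Tdp1-/- stably carrying human TDP1, 400 per well, compound exposure in the absence of CPT (DMSO vehicle).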
* marks the source's active call; other numbers are inactive results; u = inconclusive; x = no result given; [ ] = dose if it differs, or a comment. Unless noted, calls follow the shape of the dose curve; as a rule, active = well fitted curve in the direction sought with a large enough effect; inconclusive = small, poorly fitted or top-dose-only effect, or another doubt; inactive = no such curve, though single readings can be large; an effect the other way counts as inactive or inconclusive. Unless noted, % is scaled to controls: 0 for no effect and ±100 for the full control effect.

SMILES | DT40 TDP1 CPT | HT1080 IDH1KD tx | 12-LOX inh | IL1B secr inh | HT1080NT lethal | DT40 TDP1 no CPT
O=C(CC1C=CCC1)N(Cc1cccs1)C1CC1 (stereo not drawn) | x | x | 37.3% | x | x | x
CSc1ccccc1NC(=O)CN(C)CC(=O)Nc1ccc(Cl)cc1F | 23.1µM* | -5.5% | -10.1% | -8.1 | -2.0% | u
O=S(=O)(NCc1ccccn1)c1cc(C(F)(F)F)ccc1Cl | u | 9.1% | -22.5% | 5.5 | 7.0% | -18.1%
CCOC(=O)c1cccc(Nc2nc(C)cc(C)n2)c1 | 2.9% | 17.2% | u | 44.3 | 15.7% | -4.6%
COc1ccc(S(=O)(=O)N2CCCCC2)cc1NC(=O)c1ccc([N+](=O)[O-])o1 | 14.6µM* | -6.5% | -3.6% | x | 7.1% | 20.6µM*
COc1cc(CNCCc2ccccc2)ccc1OCC(N)=O | -16.6% | 6.2% | -4.5% | -6.9 | 6.1% | -1.6%
COc1cc(OC)c2c(c1)O/C(=C\c1ccccc1)C2=O | u | 6.1% | 9.8% | -10.3 | 7.3% | u
COc1ccccc1NC(=O)N1CC[C@H](c2nnc(-c3ccc(C)cc3)o2)C1 | x | x | 8.1%[176 µM] | x | x | x
O=C(NCCc1ccccc1)Nc1c(NC2CCCC2)c2ccccc2oc1=O | x | x | 0.9% | x | x | x
COc1ccc(-c2cc(C(=O)Oc3ccccc3)c3cc(C)ccc3n2)cc1 | u | x | -22.3% | x | x | 5.17µM*
CCN(CC(=O)Nc1cccc(OC)c1)CC(=O)Nc1ccc(Br)c(C)c1 | u | u | -12.6% | -68.4* | u | -6.0%
O=C(NC(=S)Nc1ccccc1O)c1ccc(Cl)cc1Cl | 18.4µM* | u | u | -78.4* | -7.4% | 29.1µM*
CN(CCc1ccccc1)C(=O)c1ccc(NC(=O)Cc2ccc(NC(=O)C3CCN(C(=O)C4CCC4)CC3)cc2)cc1 | u | -17.6% | -16.5% | u | -5.6% | 10.3µM*
Cc1cc(C)cc(NC(=O)Cn2c(=O)oc3cc(S(=O)(=O)N4CCCC4)ccc32)c1 | u | x | -15.0% | x | x | 20.6µM*
CCCCCCCCS(=O)c1sc2nc(C)cc(C)c2c1N (stereo not drawn) | u | -15.7% | u | 4.0 | -3.8% | u
CCOC(=O)c1ccc(Nc2ncnc3ccc(C)cc23)cc1 | -20.8% | -27.5% | 9.4% | 7.8 | -26.4% | u
Cn1cnnc1SCc1ccc(C(=O)NN)cc1 | 12.8% | -1.3% | 9.6% | -0.5 | -0.4% | -2.8%
CCC(C)Nc1nc2c(c(=O)n(C)c(=O)n2C)n1Cc1ccc(F)cc1 (stereo not drawn) | 18.4µM* | -22.5% | -2.5%[57.4 µM] | 15.3 | -4.5% | u
OC(c1ccccc1)(c1nc(-c2cccc(C(F)(F)F)c2)cs1)C(F)(F)F (stereo not drawn) | u | 16.4µM* | -23.7% | -29.5 | 23.1µM* | u
CCOc1cc(/C=N/NC(=O)C(=O)N/N=C/c2ccc(O)c(OCC)c2)ccc1O | -0.2% | 12.1% | 0.0% | 9.8 | 11.1% | -0.7%
Cc1ccccc1NC(=O)COc1ccc(Br)cc1CNCCCO | -2.4% | 0.4% | -2.2% | -12.6 | 0.0% | -9.9%
COCOCCn1cc(CN2CCS(=O)(=O)N(Cc3ccc(-c4ccc(OC)nc4)cc3)C(C(C)C)C2=O)nn1 (stereo not drawn) | 13µM* | -9.8% | u | -17.7 | -10.6% | 8.2µM*
Cc1cc(-n2c(C)nc3ccccc3c2=O)ccc1NC(=O)C(F)(F)F | u | x | -16.7% | x | x | u

Screening results deposited in PubChem by National Center for Advancing Translational Sciences (NCATS).
